Compounds with a hit are over-represented: about 6.5% of the library has one in this group of screens.
Marburg entry inh: qHTS for inhibitors of binding or entry into cells for Marburg Virus. actives 1.8% (n = 300,000). Marburg virus pseudotyped entry inhibition, cell reporter. Potency, µM (highest dose often 37.8 µM), for inactives: top-dose activity change, negative = inhibition, actives largely listed as inhibitors; calls by dose curve; tested in HEK293 cells; note: potency is the fitted concentration of half-maximal effect
FMDV antiviral: High Throughput Screening for Foot and Mouth Disease Virus Antivirals; AID 1159524, 2015; Potency, µM (top dose mostly 57.9 µM), for inactives: top-dose activity change, negative = inhibition, most hits filed as inhibitors; FMDV antiviral cell-based qHTS; actives 1.2% (n = 410,000); calls by dose curve; tested in HEK293T cells; note: read-out not given here; potency is the fitted concentration of half-maximal effect; nearly all actives have a fitted effect of over 45% in size
Vaccinia Venus: qHTS for Stage-Specific Inhibitors of Vaccinia Orthopoxvirus: Venus Reporter Primary qHTS | Vaccinia virus Venus reporter expression, fluorescence | Potency, µM (top dose mostly 36.5 µM), inactives show top-dose activity change, negative = inhibition, most hits filed as inhibitors | actives 0.46% (n = 330,000) | AID 720580, 2013; calls by dose curve; tested in A549 cells; note: potency is the fitted concentration of half-maximal effect; nearly all actives have a fitted effect of over 30% in size
Lassa entry inh: qHTS for Inhibitors of binding or entry into cells for Lassa Virus. Lassa virus pseudotype entry inhibition, cell reporter. Potency, µM (titrated, usually from 37.9 µM), without a hit: at the highest dose activity change, negative = inhibition, most hits filed as inhibitors. actives 1.2% (n = 300,000); calls by dose curve; tested in HEK293 cells; note: potency is the fitted concentration of half-maximal effect; nearly all actives have a fitted effect of over 50% in size
HCMV inh: qHTS Assay for inhibitors of the human cytomegalovirus (HCMV) | AID 1259415, 2018 | actives 4.5% (n = 410,000) | HFF cells, HCMV-luciferase reporter, 72 h; hits give low values | activity change, negative = inhibition, % at 57.5 µM; in the data active = activity change below about -60%; inconclusive = no clear call, values can overlap the other calls; inactive = above about -39%
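Luciferase read-out from HCMV-luciferase-infected HFFs (MOI 1 PFU/cell) 72 h post infection at 37C; compounds added after 16 h cell attachment; activity normalized between buffer-only basal and Salinomycin (10uM) inhibitor controls.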
VACV mCherry inh: qHTS for Stage-Specific Inhibitors of Vaccinia Orthopoxvirus: mCherry Reporter Primary qHTS. Vaccinia virus mCherry reporter infection, fluorescence. Potency, µM (series often up to 36.5 µM), for inactives: at the top dose activity change, negative = inhibition, actives largely listed as inhibitors. actives 0.63% (n = 310,000). AID 720579, 2013; calls by dose curve; tested in A549 cells; note: potency is the fitted concentration of half-maximal effect; nearly all actives have a fitted effect of over 35% in size
An asterisk follows results filed as active; i = inactive; ? = inconclusive; . = no result shown; + = active, no number; ! = a repeat was not active; [ ] = another dose, or the depositor's remark. % is set by controls: 0 for no effect and ±100 for the full control effect.

SMILES	Marburg entry inh	FMDV antiviral	Vaccinia Venus	Lassa entry inh	HCMV inh	VACV mCherry inh
CCOC(=O)COc1ccc(/C=C/[N+](=O)[O-])c(OCC(=O)OCC)c1	5.17µM*	14.1µM*	.	20.6µM*	-104.8*	.
CSC1=Nc2ccccc2N=C(N2CCCC2)C1	.	.	.	.	-24.1	.
Cc1ccc2sc(NC(=O)c3ccc4c(c3)OCCO4)nc2c1C	.	-13.5%	-5.2%[7.34 µM]	18.6%[46.1 µM]	65.9	2.5%[7.34 µM]
O=[N+]([O-])c1cccc(NNS(=O)(=O)c2ccccc2F)c1	8.91µM*	-0.1%	-19.9%	?	-7.6	?
Cc1ccn2c(-c3csc(NCc4ccccc4)n3)c(C)nc2c1	?	15.8µM*	?	?	-80.8*	.
Cc1ccc(NC(=O)CCCN2C(=O)C(c3ccccc3)Oc3cccnc32)c(C)c1 (configuration not stated)	.	-12.4%	-25.0%	.	?	-12.1%
Clc1ccc2[nH]c3c(NCC4CCCO4)ncnc3c2c1 (configuration not stated)	0.0%	.	.	.	-65.1*	.
O=C(Nc1ccc(Cc2ccncc2)cc1)c1ccc([N+](=O)[O-])o1	?	10.1%	?	?	-100.9*	10µM*
CCCOc1ccc(-c2nnc(-c3cccs3)o2)cc1	-0.8%[46.1 µM]	0.0%	39.4%	2µM*	70.8	.
CC(C)c1ccc(N2C(=O)NC(=O)/C(=C/C=C/c3ccco3)C2=O)cc1	?	12.6µM*	42.2%	?	-100.5*	4.3%
COC(=O)N/N=C(C)\C=C\c1ccco1	8.6%	42.6%	.	16.3%	-0.3	.
COC(=O)N[C@@H](/C=C/c1ccccc1)[C@@H](C)[N+](=O)[O-]	2.4%[14.2 µM]	.	.	.	.	.
CC(C)C[C@H]1COc2cc(Br)ccc2S(=O)(=O)N1Cc1ccc(F)cc1F	.	.	.	-1.7%[46.1 µM]	38.2	.
CCOc1ccc(C2CC(=O)NC(NC(=O)c3cccc(Cl)c3)=N2)cc1 (configuration not stated)	.	19.3%	-23.0%	?	93.2	-14.6%
CCNC(=S)N1CCN(c2ccc([N+](=O)[O-])cc2)CC1	1.7%	?	-4.4%	-9.7%	7.6	i
COCCn1c(=O)c(-c2ccc(Cl)cc2)nc2cnc(Oc3ccccc3)nc21	.	-13.3%	.	.	.	.
COc1cccc(C=NNC(=O)c2ccncc2)c1O	?	21.4%	?	?	6.0	1.58µM*
C=CCOC(=O)N[C@H](C(C(=O)OC)=C(C)NCc1ccccc1)c1cccc(C(F)(F)F)c1	2.8%[14.2 µM]	.	.	?	.	.
COc1ccccc1NS(=O)(=O)c1cc(C(=O)N2CC(C)CC(C)C2)ccc1C (configuration not stated)	8.2µM*	-9.4%	.	17.9%	10.4	.
CCCCCc1c2c(cc(O)c1C(=O)O)OC(=O)c1cc(C(=O)CCCC)c(OC)cc1O2	.	?	-7.9%	.	6.4	-10.4%
O=C(COC(=O)c1ccc([N+](=O)[O-])o1)NCc1ccc2c(c1)OCO2	.	-3.6%	.	.	-83.1*	.
Cc1c(C)n(Cc2ccccc2)c2ncnc(N)c12	-11.4%	0.0%	.	-4.5%	-60.1*	.
CC(C)(C)c1ccc(/C=N/NC(=O)c2ccccn2)cc1	3.16µM*	-74.4%	-12.1%	?	108.9	i
C#CCN(C[C@H]1[C@H](OC(=O)Nc2c(C)noc2C)[C@H](OC(=O)Nc2c(C)noc2C)C[C@@H](C(=O)OC)[C@H]1C(=O)OC)S(=O)(=O)c1ccc(C)cc1	.	31.6µM*	-15.5%	.	-1.6	-3.5%
CCOc1ccc(S(=O)(=O)N(CC(=O)NCc2ccccc2OC)c2ccccc2)cc1	?	?	?	?	-61.8*	?
SMILES	Marburg entry inh	FMDV antiviral	Vaccinia Venus	Lassa entry inh	HCMV inh	VACV mCherry inh
NC(=O)Nc1ccc(C(=O)N2CCN(S(=O)(=O)Cc3ccccc3)CC2)cc1	.	-12.2%	.	.	5.2	.
COc1cc(NC(=O)COc2ccc(-n3ccnc3)cc2)cc(OC)c1	-10.4%[46.1 µM]	?	-11.3%	4.1%	-86.7*	-1.4%
CN(C)CCCNCC(=O)Nc1ccc(Cl)cc1C(=O)c1ccccc1	11.2µM*	-8.0%	-9.5%	-19.2%[46.1 µM]	-3.6	-8.3%
O=C(CSc1nc2ccccc2o1)Nc1nc2c(s1)CCCC2	.	?	.	.	-86.1*	.
Cc1ccc2sc(N3CCN(C(=O)CCS(=O)(=O)c4ccc(F)cc4)CC3)nc2c1C	.	?	?	13.2%[46.1 µM]	-37.2	-19.9%
CN(C(=O)c1sc2nc(N3CCOCC3)c3c(c2c1N)CCCC3)c1ccccc1	?	?	-20.2%	3.55µM*	?	-23.8%
O=C(CNC(=O)c1cccs1)c1ccc(Cl)cc1	?	1.8%	3.3%	-16.0%	35.2	i
COc1ccc(S(=O)(=O)Nc2ccc3c(c2)n(C)c(=O)n3C)cc1C	?	17.7%	-16.8%	-18.3%	156.5	-8.3%
Nc1c(N=Nc2ccc([N+](=O)[O-])cc2)c(S(=O)(=O)O)cc2cc(S(=O)(=O)O)c(/C=C/c3ccccc3)c(O)c12	.	.	-9.4%	.	.	?
CCOC(=O)c1[nH]c(C)c(CCC(=O)Nc2ccc(Br)c(C)c2)c1C	.	-12.2%	-10.9%	3.6%[46.1 µM]	-18.9	-3.2%
CCc1ccc(-n2nnc(-c3nc(-c4cccs4)no3)c2N)cc1	.	17.4%	-13.1%	?	71.8	-7.2%
CCN(c1ccccc1)c1ccc2cc(S(=O)(=O)N3CCCC3)ccc2n1	.	-19.5%	-3.4%	-24.7%[46.1 µM]	-11.9	-1.6%
CCC(C(=O)Nc1ccc(C(C)C)cc1)n1nc(C)n2c(cc3cc(C)ccc32)c1=O (configuration not stated)	?	12.9%	-27.1%	-7.1%[46.1 µM]	9.0	-29.1%
CCCCCn1ccc(=O)c2c(C(F)(F)F)nccc21	?	?	.	?	-66.2*	.
c1coc(-c2nc3c4ccccc4ccn3c2Cc2ccsc2)c1	.	.	.	.	58.1	.
O=C(CCCN1C(=O)/C(=C\c2cccs2)SC1=S)Nc1cccnc1	-20.8%	0.0%	-3.8%	-13.5%	-92.5*	i
CC(C)N[C@@H](C)Cc1ccc(I)cc1	16.4µM*	.	.	.	.	.
CCN(c1ccccc1)S(=O)(=O)c1ccc(Cl)c(C(=O)NC2CCN(Cc3ccccc3)CC2)c1	?	?	?	?	-70.4*	?
O=C1C(c2ccncc2)=C(O)c2ccccc21	7.08µM*	0.0%	-20.5%	7.94µM*	67.2	.
C=C1C(=O)O[C@@H]2[C@H]3O[C@]3(C)CC/C=C(\C)CC[C@@H]12	22.4µM*	31.6µM*!	-12.7%	.	-12.0	i
CCOC(=O)c1ccc(NC(=O)CN(c2ccc(C)cc2)S(=O)(=O)c2c(C)noc2C)cc1	11.2µM*	-22.2%	-11.7%	?	0.5	-25.1%
